Results filed as inconclusive are left out. A call without a number means that no potency is given here. Unmarked numbers belong to inactive results. Calls of active or inactive are those of the source. Calls follow the shape of the dose curve; as a rule, active = well fitted curve in the direction sought with a large enough effect; inconclusive = small, poorly fitted or top-dose-only effect, or another doubt; inactive = no such curve, though single readings can be large; an effect the other way counts as inactive or inconclusive.
Experiments:
[1] = qHTS of pediatric cancer cell lines to identify multiple opportunities for drug repurposing: Primary screen for DAOY cells (AID 1347090); also: nearly all actives have a fitted effect of over 55% in size; also: potency is read from the fitted curve at half-maximal effect
Procedure, shortened: (§1)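 Cell viability, CellTiter-Glo luminescence; 500-1,000 cells/well, 8- or 11-point titration, 48 h compound exposure at 37 degrees C, 5% CO2. Controls: DMSO neutral, bortezomib 2.3 µM final as positive.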

[2] = qHTS of pediatric cancer cell lines to identify multiple opportunities for drug repurposing: Primary screen for A673 cells (AID 1347092); also: nearly all actives have a fitted effect of over 45% in size; also: potency is read from the fitted curve at half-maximal effect
Procedure, shortened: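 Titration-based qHTS on A673 cells: MIPE compounds spanned 11 points (0.78 nM to 46 µM final), NPC compounds 8 points (0.59 nM to 46 µM final). Viability after 48 h was measured by ATP luminescence.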

[3] = qHTS of pediatric cancer cell lines to identify multiple opportunities for drug repurposing: Primary screen for BT-37 cells (AID 1347094); also: potency is read from the fitted curve at half-maximal effect
Procedure, shortened: (§2)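 Plated cells (500-1,000 per well, growth media) were allowed to settle for 5 hours, treated with compound dilutions for 48 hours, then lysed with CellTiter-Glo for 15 min at room temperature before luminescence reading.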

[4] = qHTS of pediatric cancer cell lines to identify multiple opportunities for drug repurposing: Primary screen for NB-EBc1 cells (AID 1347095); also: potency is read from the fitted curve at half-maximal effect
Procedure, shortened: as §2

[5] = qHTS of pediatric cancer cell lines to identify multiple opportunities for drug repurposing: Primary screen for U-2 OS cells (AID 1347096); also: nearly all actives have a fitted effect of over 50% in size
Procedure, shortened: (§3)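 Cells (500-1,000/well) rested 5 h, then received compounds for 48 h; metabolically active cells were measured by CellTiter-Glo luminescence. Final concentrations spanned up to 46 µM (MIPE, 11-point) or 0.59 nM-46 µM (NPC, 8-point) in primary screens, 11-point in follow-ups.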

[6] = qHTS of pediatric cancer cell lines to identify multiple opportunities for drug repurposing: Primary screen for Saos-2 cells (AID 1347097); also: nearly all actives have a fitted effect of over 40% in size; also: potency is read from the fitted curve at half-maximal effect
Procedure, shortened: as §2

[7] = qHTS of pediatric cancer cell lines to identify multiple opportunities for drug repurposing: Primary screen for SK-N-SH cells (AID 1347098); also: nearly all actives have a fitted effect of over 65% in size; also: potency is read from the fitted curve at half-maximal effect
Procedure, shortened: as §3

[8] = qHTS of pediatric cancer cell lines to identify multiple opportunities for drug repurposing: Primary screen for NB1643 cells (AID 1347099); also: nearly all actives have a fitted effect of over 50% in size; also: potency is read from the fitted curve at half-maximal effect
Procedure, shortened: as §2

[9] = qHTS of pediatric cancer cell lines to identify multiple opportunities for drug repurposing: Primary screen for SJ-GBM2 cells (AID 1347091)
Procedure, shortened: as §1

[10] = qHTS of pediatric cancer cell lines to identify multiple opportunities for drug repurposing: Primary screen for SK-N-MC cells (AID 1347093); also: potency is read from the fitted curve at half-maximal effect
Procedure, shortened: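 Metabolically active cells were quantified by ATP-dependent luminescence (CellTiter-Glo, 15 min at room temperature) following 48 h treatment. Cells had been plated at 500-1,000 per well and settled for 5 h beforehand.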

Structure (SMILES)	Potency [1]	Potency [2]	Potency [3]	Potency [4]	Potency [5]	Potency [6]	Potency [7]	Potency [8]	Potency [9]	Potency [10]
CCN(CC)CCSC(=O)C(c1ccccc1)c1ccccc1	inactive	21.1 µM (active)	inactive	23.7 µM (active)	inactive	inactive	inactive	23.7 µM (active)	–	–
O=C(CCCN1CCN(c2ccccn2)CC1)c1ccc(F)cc1	inactive	–	inactive	inactive	–	–	inactive	inactive	inactive	–
CC(=O)c1ccc2c(c1)N(CCCN(C)C)c1ccccc1S2	inactive	–	–	inactive	inactive	inactive	–	inactive	inactive	inactive
CSc1ccc2c(c1)N(CCC1CCCCN1C)c1ccccc1S2 (stereo not drawn)	16.8 µM (active)	21.1 µM (active)	24.6 µM (active)	inactive	–	23.7 µM (active)	–	–	–	–
CCCCN(CCCC)CC(O)c1cc(Cl)cc2c1-c1ccc(Cl)cc1/C2=C/c1ccc(Cl)cc1 (stereo not drawn)	inactive	–	–	inactive	inactive	–	inactive	inactive	inactive	inactive
CC1(C)[C@@H]2CC[C@@]1(C)C(=O)C2	–	inactive	inactive	inactive	inactive	inactive	inactive	inactive	inactive	inactive
O=C1OC(OC(=O)c2cccnc2Nc2cccc(C(F)(F)F)c2)c2ccccc21 (stereo not drawn)	inactive	–	–	inactive	inactive	inactive	inactive	inactive	inactive	–
CN1CCC[C@@H]1Cc1c[nH]c2ccc(CCS(=O)(=O)c3ccccc3)cc12	–	inactive	inactive	inactive	inactive	inactive	inactive	inactive	inactive	inactive
O=c1[nH]cnc2c1ncn2[C@@H]1O[C@H](CO)[C@@H](O)[C@H]1O	inactive	inactive	–	inactive	inactive	inactive	inactive	inactive	–	inactive
CN(C)CCCN1c2ccccc2CCc2ccccc21	inactive	–	inactive	inactive	inactive	inactive	inactive	inactive	inactive	–
CCCCN(CCCC)CCCOC(=O)c1ccc(N)cc1	–	inactive	inactive	inactive	inactive	inactive	inactive	inactive	inactive	inactive
[Cl][In]([Cl])[Cl]	inactive	–	–	inactive	inactive	–	inactive	inactive	inactive	–
CN(C)CCC=C1c2ccccc2CCc2ccccc21	inactive	–	–	–	inactive	–	–	inactive	–	–
COc1ccc2cc1Oc1ccc(cc1)C[C@H]1c3c(cc4c(c3Oc3cc5c(cc3OC)CCN(C)[C@@H]5C2)OCO4)CCN1C	inactive	13.3 µM (active)	17.4 µM (active)	–	–	–	12.2 µM (active)	inactive	–	15 µM (active)
CC(CN(C)C)CN1c2ccccc2CCc2ccccc21 (stereo not drawn)	inactive	–	–	inactive	inactive	–	–	inactive	–	inactive
CNCC(O)c1ccc(O)c(O)c1 (stereo not drawn)	inactive	–	inactive	inactive	inactive	26.6 µM (active)	–	inactive	inactive	–
Nc1ccc(S(=O)(=O)NC(=O)c2ccccc2)cc1	–	inactive	inactive	inactive	inactive	inactive	inactive	inactive	inactive	inactive

Structure (SMILES)	Potency [1]	Potency [2]	Potency [3]	Potency [4]	Potency [5]	Potency [6]	Potency [7]	Potency [8]	Potency [9]	Potency [10]
CSc1ccc2c(c1)C(N1CCN(C)CC1)Cc1ccccc1S2 (stereo not drawn)	inactive	–	–	inactive	inactive	–	27.3 µM (active)	inactive	–	–
C[C@]12C[C@H](O)[C@H]3[C@@H](CCC4=CC(=O)CC[C@@]43C)[C@@H]1CC[C@@H]2C(=O)CO	–	inactive	inactive	inactive	inactive	inactive	inactive	inactive	inactive	inactive
CN1[C@@H]2CC(OC(=O)[C@H](CO)c3ccccc3)C[C@H]1[C@@H]1O[C@@H]12 (stereo partly drawn)	–	inactive	inactive	inactive	inactive	inactive	inactive	inactive	inactive	inactive
O=C1NC(=O)[C@@]2(CCOc3ccc(F)cc32)N1	–	inactive	inactive	inactive	inactive	inactive	inactive	inactive	inactive	inactive
CCOc1ccc2ccccc2c1C(=O)N[C@@H]1C(=O)N2[C@@H]1SC(C)(C)[C@@H]2C(=O)O	–	inactive	inactive	inactive	inactive	inactive	inactive	inactive	inactive	inactive
Oc1ccc(C(O)CNCCCCCCNCC(O)c2ccc(O)c(O)c2)cc1O (stereo not drawn)	inactive	–	–	inactive	inactive	–	inactive	inactive	inactive	inactive
OCc1cc(C(O)CNCCCCCCOCCCCc2ccccc2)ccc1O (stereo not drawn)	inactive	21.1 µM (active)	–	–	inactive	inactive	–	inactive	–	–
C=Cc1c(C)c2cc3[nH]c(cc4nc(cc5nc(cc1[nH]2)C(C)=C5CCC(=O)O)C(CCC(=O)O)=C4C)c(C)c3C=C	–	inactive	inactive	inactive	inactive	inactive	inactive	inactive	inactive	inactive
CCOC(=O)c1ccc(O)cc1	–	inactive	inactive	inactive	inactive	inactive	inactive	inactive	inactive	inactive
CN(N=O)C(=O)N[C@@H]1[C@@H](O)[C@H](O)[C@@H](CO)O[C@@H]1O	–	inactive	inactive	inactive	inactive	inactive	inactive	inactive	inactive	inactive
O=C(O)CN1C(=O)c2cccc3cccc(c23)C1=O	inactive	–	–	inactive	inactive	–	inactive	inactive	inactive	inactive
Nc1ncnc2c1ncn2[C@@H]1O[C@H](CO)[C@@H](O)[C@H]1O	inactive	–	–	inactive	inactive	inactive	inactive	inactive	inactive	–
O=C(O)COc1nn(Cc2ccccc2)c2ccccc12	–	inactive	inactive	inactive	inactive	inactive	inactive	inactive	inactive	inactive
CCC(=O)c1ccc(O)cc1	–	inactive	inactive	inactive	inactive	inactive	inactive	inactive	inactive	inactive
CCN(CC)CCOC(=O)C1(C2CCCCC2)CCCCC1	inactive	inactive	–	–	inactive	–	–	inactive	–	–
CCCc1c(OCCCCc2nn[nH]n2)ccc(C(C)=O)c1O	–	inactive	inactive	inactive	inactive	inactive	inactive	inactive	inactive	inactive
CCCCOc1cc(C(=O)OCCN(CC)CC)ccc1N	–	inactive	inactive	inactive	inactive	inactive	inactive	inactive	inactive	inactive

— PubChem BioAssay (NCATS)
